Reference: paper PMC7862700, “An all-to-all approach to the identification of sequence-specific readers for epigenetic DNA modifications on cytosine”

Key:
Assay in all cases: DAPPL (digital affinity profiling via proximity ligation, sequencing); 10 mM Tris-HCl pH 7.5, 50 mM NaCl, 1 mM DTT, 4% glycerol, room temperature, 30 min; GST-TFs on glutathione beads, 16-mer random dsDNA library, 0.1% formaldehyde crosslink after washing; high values mean tight binding
FLI1 = molecular target: T1, FLI1 (Homo sapiens, UniProt Q01543 1-452); conditions: protein: recombinant; tags: N-terminal GST; dsDNA, one strand shown
T1 sequence: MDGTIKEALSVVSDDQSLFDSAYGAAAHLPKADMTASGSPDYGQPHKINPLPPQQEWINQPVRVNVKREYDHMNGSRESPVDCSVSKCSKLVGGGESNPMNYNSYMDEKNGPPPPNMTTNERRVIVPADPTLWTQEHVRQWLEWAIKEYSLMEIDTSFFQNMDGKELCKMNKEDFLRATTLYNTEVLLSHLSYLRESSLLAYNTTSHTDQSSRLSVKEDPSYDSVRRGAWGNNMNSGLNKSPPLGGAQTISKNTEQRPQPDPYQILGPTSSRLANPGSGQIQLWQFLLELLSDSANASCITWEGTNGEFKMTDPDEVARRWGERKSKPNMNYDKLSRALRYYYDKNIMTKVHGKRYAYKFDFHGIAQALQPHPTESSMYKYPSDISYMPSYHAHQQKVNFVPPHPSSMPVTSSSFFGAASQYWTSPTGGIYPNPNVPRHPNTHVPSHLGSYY
Procedure, shortened: (§1)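 Human transcription factors were made in yeast as GST fusions, captured on glutathione beads and barcoded with DNA. With a tag-only sample included, the pool was incubated with 200 nmole of a random double-stranded 16-mer DNA library in Tris/NaCl/DTT/glycerol buffer at room temperature for 30 min, then crosslinked with 0.1% formaldehyde after washing, ligated by proximity, amplified and sequenced. For binding signal, each hexamer's read frequency for a factor is divided by its frequency for the tag-only sample.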

ELK1 = molecular target: T2, ELK1 (Homo sapiens, UniProt P19419 1-428); conditions: protein: recombinant; tags: N-terminal GST; dsDNA, one strand shown
T2 sequence: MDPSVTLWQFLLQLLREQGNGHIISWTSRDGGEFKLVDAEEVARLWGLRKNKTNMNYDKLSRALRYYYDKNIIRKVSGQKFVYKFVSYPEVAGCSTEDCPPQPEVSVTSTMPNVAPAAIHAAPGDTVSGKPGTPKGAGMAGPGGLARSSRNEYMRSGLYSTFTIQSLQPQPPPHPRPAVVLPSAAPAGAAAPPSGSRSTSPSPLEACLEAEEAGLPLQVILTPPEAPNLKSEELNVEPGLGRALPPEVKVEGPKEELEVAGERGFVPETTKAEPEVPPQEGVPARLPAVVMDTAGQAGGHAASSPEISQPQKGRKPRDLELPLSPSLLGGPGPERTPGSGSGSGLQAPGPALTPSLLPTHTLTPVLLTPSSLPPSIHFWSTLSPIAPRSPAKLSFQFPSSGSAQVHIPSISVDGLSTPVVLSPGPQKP
Procedure, shortened: as §1

GABPA = molecular target: T3, GABPA (Homo sapiens, UniProt Q06546 1-454); conditions: protein: recombinant; tags: N-terminal GST; dsDNA, one strand shown
T3 sequence: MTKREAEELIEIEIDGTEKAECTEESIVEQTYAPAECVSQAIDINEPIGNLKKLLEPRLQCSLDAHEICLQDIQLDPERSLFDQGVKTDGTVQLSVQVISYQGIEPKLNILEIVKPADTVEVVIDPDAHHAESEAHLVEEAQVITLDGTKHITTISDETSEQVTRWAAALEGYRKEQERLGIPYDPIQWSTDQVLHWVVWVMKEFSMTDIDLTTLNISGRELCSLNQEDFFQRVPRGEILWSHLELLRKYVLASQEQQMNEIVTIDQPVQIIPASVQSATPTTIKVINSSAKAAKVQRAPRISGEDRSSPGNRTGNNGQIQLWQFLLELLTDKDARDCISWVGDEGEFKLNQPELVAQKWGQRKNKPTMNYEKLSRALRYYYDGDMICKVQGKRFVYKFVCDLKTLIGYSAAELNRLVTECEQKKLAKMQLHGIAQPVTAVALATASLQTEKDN
Procedure, shortened: as §1

ERG = molecular target: T4, ERG (Homo sapiens, UniProt P11308 1-479); conditions: protein: recombinant; tags: N-terminal GST; dsDNA, one strand shown
T4 sequence: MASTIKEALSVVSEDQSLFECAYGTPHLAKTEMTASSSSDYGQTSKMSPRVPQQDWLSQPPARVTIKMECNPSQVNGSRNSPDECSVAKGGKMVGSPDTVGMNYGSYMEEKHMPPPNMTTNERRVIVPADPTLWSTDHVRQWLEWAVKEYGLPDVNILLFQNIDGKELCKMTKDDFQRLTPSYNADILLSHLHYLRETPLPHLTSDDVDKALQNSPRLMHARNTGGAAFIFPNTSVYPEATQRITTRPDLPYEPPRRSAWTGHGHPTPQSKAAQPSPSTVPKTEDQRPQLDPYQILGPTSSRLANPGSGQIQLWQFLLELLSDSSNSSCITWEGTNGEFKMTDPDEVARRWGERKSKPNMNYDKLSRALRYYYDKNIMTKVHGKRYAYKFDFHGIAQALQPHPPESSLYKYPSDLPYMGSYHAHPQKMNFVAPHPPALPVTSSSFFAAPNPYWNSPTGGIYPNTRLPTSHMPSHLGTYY
Procedure, shortened: as §1

ELF1 = ELF1 (Homo sapiens, UniProt P32519 1-619); conditions: protein: recombinant; tags: N-terminal GST; dsDNA, one strand shown
Procedure, shortened: as §1

EHF = molecular target: T5, EHF (Homo sapiens, UniProt Q9NZC4 1-300); conditions: protein: recombinant; tags: N-terminal GST; dsDNA, one strand shown
T5 sequence: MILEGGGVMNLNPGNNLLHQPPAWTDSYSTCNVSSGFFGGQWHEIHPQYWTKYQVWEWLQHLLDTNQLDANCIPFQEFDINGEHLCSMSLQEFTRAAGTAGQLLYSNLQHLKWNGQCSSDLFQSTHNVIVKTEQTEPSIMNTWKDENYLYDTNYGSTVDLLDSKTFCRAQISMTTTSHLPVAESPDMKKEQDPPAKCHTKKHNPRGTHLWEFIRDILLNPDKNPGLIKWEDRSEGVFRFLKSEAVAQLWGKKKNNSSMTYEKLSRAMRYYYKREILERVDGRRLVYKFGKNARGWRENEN
Procedure, shortened: as §1

SPI1 = SPI1 (Homo sapiens, UniProt P17947 1-270); conditions: protein: recombinant; tags: N-terminal GST; dsDNA, one strand shown
Procedure, shortened: as §1

SPIB = SPIB (Homo sapiens, UniProt Q01892 1-262); conditions: protein: recombinant; tags: N-terminal GST; dsDNA, one strand shown
Procedure, shortened: as §1

ELK3 = molecular target: T6, ELK3 (Homo sapiens, UniProt P41970 1-407); conditions: protein: recombinant; tags: N-terminal GST; dsDNA, one strand shown
T6 sequence: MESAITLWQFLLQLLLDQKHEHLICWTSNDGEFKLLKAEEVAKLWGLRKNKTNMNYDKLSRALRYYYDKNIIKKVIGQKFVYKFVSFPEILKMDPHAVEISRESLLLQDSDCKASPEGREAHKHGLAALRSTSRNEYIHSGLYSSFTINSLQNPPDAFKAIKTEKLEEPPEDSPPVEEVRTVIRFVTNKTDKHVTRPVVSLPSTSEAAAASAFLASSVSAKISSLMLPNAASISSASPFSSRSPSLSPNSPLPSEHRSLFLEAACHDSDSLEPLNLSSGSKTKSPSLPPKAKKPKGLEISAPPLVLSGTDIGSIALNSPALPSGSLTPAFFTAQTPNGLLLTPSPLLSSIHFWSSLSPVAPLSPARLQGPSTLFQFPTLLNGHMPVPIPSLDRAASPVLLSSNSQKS
Procedure, shortened: as §1

FEV = molecular target: T7, FEV (Homo sapiens, UniProt Q99581 1-238); conditions: protein: recombinant; tags: N-terminal GST; dsDNA, one strand shown
T7 sequence: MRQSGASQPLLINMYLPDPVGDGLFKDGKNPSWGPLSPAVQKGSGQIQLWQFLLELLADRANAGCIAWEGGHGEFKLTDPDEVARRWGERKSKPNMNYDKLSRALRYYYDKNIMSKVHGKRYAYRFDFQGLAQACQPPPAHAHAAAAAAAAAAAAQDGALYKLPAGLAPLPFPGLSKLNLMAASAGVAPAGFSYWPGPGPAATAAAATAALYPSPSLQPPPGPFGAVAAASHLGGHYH
Procedure, shortened: as §1

ETV5 = ETV5 (Homo sapiens, UniProt P41161 1-510); conditions: protein: recombinant; tags: N-terminal GST; dsDNA, one strand shown
Procedure, shortened: as §1

HSF1 = HSF1 (Homo sapiens, UniProt Q00613 1-529); conditions: protein: recombinant; tags: N-terminal GST; chain copies: 3; dsDNA, one strand shown
Procedure, shortened: as §1

SPIC = molecular target: T8, SPIC (Homo sapiens, UniProt Q8N5J4 1-248); conditions: protein: recombinant; tags: N-terminal GST; dsDNA, one strand shown
T8 sequence: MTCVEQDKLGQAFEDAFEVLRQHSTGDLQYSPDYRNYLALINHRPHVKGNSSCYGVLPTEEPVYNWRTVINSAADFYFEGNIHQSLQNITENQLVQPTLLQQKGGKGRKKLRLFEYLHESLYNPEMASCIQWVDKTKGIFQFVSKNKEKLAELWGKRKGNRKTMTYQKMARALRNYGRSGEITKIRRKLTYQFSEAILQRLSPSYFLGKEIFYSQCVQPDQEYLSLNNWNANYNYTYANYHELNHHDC
Procedure, shortened: as §1

ELF4 = ELF4 (Homo sapiens, UniProt Q99607 1-663); conditions: protein: recombinant; tags: N-terminal GST; dsDNA, one strand shown
Procedure, shortened: as §1

ELK4 = molecular target: T9, ELK4 (Homo sapiens, UniProt P28324-2 1-405); conditions: protein: recombinant; tags: N-terminal GST; dsDNA, one strand shown
T9 sequence: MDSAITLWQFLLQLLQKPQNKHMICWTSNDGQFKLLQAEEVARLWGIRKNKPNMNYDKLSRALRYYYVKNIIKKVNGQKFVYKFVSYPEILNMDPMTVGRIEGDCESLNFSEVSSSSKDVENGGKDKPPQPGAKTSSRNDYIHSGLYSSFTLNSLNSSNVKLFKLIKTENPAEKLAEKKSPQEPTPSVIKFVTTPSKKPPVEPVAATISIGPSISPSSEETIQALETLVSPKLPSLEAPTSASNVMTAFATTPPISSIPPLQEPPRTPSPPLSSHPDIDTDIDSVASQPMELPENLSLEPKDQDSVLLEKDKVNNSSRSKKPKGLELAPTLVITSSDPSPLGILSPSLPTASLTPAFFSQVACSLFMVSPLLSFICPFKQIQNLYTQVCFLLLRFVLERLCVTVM
Procedure, shortened: as §1

ETV2 = molecular target: T10, ETV2 (Homo sapiens, UniProt O00321 1-342); conditions: protein: recombinant; tags: N-terminal GST; dsDNA, one strand shown
T10 sequence: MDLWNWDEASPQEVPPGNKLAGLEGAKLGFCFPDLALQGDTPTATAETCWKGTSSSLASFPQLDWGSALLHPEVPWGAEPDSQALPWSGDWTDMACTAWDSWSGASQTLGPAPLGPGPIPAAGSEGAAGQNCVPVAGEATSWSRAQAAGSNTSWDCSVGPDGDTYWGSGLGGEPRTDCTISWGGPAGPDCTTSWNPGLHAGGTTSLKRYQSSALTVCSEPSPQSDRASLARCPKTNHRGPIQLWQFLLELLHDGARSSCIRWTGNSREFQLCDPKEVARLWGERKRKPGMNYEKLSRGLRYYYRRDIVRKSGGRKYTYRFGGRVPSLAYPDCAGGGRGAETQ
Procedure, shortened: as §1

ELF3 = molecular target: T11, ELF3 (Homo sapiens, UniProt P78545 1-371); conditions: protein: recombinant; tags: N-terminal GST; dsDNA, one strand shown
T11 sequence: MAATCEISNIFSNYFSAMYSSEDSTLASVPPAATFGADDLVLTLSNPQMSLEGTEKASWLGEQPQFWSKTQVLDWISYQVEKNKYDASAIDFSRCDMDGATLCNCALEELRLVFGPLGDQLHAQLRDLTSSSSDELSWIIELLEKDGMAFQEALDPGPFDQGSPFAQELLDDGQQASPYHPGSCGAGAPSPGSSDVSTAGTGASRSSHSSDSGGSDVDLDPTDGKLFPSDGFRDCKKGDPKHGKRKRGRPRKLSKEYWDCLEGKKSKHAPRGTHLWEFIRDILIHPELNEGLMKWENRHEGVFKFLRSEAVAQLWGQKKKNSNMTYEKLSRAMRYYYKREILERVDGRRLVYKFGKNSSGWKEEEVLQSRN
Procedure, shortened: as §1

CRX = CRX (Homo sapiens, UniProt O43186 1-299); conditions: protein: recombinant; tags: N-terminal GST; dsDNA, one strand shown
Procedure, shortened: as §1

ETV1 = ETV1 (Homo sapiens, UniProt P50549 1-477); conditions: protein: recombinant; tags: N-terminal GST; dsDNA, one strand shown
Procedure, shortened: as §1

HSF1, sequence (Q00613 whole entry): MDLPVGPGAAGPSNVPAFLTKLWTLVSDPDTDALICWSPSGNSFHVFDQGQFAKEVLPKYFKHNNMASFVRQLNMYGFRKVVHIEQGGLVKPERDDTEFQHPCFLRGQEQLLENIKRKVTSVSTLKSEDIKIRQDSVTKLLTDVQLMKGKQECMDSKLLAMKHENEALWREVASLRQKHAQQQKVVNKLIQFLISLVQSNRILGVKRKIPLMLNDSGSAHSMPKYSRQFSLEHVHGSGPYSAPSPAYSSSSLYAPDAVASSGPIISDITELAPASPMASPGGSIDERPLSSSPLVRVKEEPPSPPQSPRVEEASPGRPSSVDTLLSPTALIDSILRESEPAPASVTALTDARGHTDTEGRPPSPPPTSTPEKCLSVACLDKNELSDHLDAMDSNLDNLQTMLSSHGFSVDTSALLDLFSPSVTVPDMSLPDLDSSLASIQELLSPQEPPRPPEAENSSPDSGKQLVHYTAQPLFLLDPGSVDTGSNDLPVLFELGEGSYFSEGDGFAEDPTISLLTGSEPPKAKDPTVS
ELF1, sequence (P32519 whole entry): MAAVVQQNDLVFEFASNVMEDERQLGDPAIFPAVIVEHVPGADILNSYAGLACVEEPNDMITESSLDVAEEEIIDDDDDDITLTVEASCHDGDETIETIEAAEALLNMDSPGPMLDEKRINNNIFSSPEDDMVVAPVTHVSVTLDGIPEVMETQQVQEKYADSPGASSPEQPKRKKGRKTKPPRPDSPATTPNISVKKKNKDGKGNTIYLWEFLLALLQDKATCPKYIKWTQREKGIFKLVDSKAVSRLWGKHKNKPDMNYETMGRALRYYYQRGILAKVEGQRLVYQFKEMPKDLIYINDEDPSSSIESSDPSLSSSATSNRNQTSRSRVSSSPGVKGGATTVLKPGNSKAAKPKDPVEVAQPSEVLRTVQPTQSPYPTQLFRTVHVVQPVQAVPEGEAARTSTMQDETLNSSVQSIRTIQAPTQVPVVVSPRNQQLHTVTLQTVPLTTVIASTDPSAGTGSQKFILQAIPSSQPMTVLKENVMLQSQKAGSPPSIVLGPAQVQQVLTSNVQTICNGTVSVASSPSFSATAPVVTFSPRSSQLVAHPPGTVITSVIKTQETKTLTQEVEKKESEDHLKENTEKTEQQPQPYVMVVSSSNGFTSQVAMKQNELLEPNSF
ETV5, sequence (P41161 whole entry): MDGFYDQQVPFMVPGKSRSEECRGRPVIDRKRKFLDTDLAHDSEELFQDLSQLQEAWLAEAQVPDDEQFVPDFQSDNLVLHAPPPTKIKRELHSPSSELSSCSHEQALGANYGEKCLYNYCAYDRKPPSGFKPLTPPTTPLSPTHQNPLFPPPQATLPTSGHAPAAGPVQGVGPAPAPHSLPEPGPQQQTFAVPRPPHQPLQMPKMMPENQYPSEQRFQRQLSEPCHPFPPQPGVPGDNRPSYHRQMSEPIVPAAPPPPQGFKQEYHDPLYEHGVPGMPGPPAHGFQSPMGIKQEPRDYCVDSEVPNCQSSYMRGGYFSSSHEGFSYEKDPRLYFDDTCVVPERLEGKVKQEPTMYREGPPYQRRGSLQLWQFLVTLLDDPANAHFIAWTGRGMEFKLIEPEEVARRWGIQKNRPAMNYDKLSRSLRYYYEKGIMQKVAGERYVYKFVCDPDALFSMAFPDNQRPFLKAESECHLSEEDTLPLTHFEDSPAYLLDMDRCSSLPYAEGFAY
SPIB, sequence (Q01892 whole entry): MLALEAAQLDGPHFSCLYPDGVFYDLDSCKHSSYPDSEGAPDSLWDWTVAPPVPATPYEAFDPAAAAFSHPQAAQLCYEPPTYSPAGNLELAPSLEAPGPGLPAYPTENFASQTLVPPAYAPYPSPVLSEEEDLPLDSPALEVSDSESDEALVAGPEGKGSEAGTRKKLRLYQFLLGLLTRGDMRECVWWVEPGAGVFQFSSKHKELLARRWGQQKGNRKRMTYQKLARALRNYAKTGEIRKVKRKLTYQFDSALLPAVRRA
ETV1, sequence (P50549 whole entry): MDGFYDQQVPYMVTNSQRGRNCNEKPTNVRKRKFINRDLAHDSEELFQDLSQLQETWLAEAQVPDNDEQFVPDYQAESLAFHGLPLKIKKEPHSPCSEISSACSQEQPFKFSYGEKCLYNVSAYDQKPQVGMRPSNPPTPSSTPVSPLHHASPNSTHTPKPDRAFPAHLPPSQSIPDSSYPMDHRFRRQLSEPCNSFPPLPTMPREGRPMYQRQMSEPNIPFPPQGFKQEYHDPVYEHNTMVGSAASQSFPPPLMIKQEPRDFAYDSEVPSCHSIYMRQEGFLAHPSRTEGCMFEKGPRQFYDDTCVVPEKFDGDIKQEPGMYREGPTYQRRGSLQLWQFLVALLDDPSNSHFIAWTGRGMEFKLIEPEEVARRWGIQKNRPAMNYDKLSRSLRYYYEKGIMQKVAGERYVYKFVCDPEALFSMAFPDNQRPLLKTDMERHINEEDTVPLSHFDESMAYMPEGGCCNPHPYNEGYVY
ELF4, sequence (Q99607 whole entry): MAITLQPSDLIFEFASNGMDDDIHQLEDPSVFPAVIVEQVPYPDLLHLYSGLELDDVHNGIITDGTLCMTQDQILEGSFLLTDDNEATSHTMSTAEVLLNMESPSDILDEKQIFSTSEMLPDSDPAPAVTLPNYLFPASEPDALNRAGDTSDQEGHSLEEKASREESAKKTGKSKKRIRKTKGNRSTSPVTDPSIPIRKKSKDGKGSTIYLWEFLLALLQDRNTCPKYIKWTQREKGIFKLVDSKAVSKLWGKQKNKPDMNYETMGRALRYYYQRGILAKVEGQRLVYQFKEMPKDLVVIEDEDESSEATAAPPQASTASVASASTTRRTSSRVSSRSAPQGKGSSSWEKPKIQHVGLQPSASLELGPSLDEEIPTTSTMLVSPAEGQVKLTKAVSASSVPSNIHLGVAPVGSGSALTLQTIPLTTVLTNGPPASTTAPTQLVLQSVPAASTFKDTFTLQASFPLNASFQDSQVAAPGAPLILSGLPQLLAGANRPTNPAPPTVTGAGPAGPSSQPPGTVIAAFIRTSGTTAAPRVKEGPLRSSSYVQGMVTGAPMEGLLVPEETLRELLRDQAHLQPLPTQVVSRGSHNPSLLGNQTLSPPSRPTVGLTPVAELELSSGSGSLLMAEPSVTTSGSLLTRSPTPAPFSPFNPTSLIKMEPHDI
CRX, sequence (O43186 whole entry): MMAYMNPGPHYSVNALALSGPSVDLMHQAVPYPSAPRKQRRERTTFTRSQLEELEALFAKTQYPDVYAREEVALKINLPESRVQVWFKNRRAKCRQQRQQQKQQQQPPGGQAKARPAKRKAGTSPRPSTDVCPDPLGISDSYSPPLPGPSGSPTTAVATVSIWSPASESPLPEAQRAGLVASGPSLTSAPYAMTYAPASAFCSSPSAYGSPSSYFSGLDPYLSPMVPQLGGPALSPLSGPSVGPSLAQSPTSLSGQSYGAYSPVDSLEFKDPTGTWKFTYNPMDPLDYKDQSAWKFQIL

Sequence: CCTCGC
- binding signal (FLI1): 1.53 fold enrichment (6-mer frequency, TF over GST control)
- binding signal (ELK1): 1.54 fold enrichment (6-mer frequency, TF over GST control)
- binding signal (GABPA): 1.43 fold enrichment (6-mer frequency, TF over GST control)
- binding signal (ERG): 1.5 fold enrichment (6-mer frequency, TF over GST control)
- binding signal (ELF1): 1.37 fold enrichment (6-mer frequency, TF over GST control)
- binding signal (EHF): 1.42 fold enrichment (6-mer frequency, TF over GST control)
- binding signal (SPI1): 1.39 fold enrichment (6-mer frequency, TF over GST control)
- binding signal (SPIB): 1.42 fold enrichment (6-mer frequency, TF over GST control)
- binding signal (ELK3): 1.26 fold enrichment (6-mer frequency, TF over GST control)
- binding signal (FEV): 1.37 fold enrichment (6-mer frequency, TF over GST control)
- binding signal (ETV5): 1.51 fold enrichment (6-mer frequency, TF over GST control)
- binding signal (HSF1): 1.36 fold enrichment (6-mer frequency, TF over GST control)
- binding signal (SPIC): 1.46 fold enrichment (6-mer frequency, TF over GST control)
- binding signal (ELF4): 1.6 fold enrichment (6-mer frequency, TF over GST control)
- binding signal (ELK4): 1.62 fold enrichment (6-mer frequency, TF over GST control)
- binding signal (ETV2): 1.6 fold enrichment (6-mer frequency, TF over GST control)
- binding signal (ELF3): 1.56 fold enrichment (6-mer frequency, TF over GST control)
- binding signal (CRX): 1.16 fold enrichment (6-mer frequency, TF over GST control)
- binding signal (ETV1): 1.54 fold enrichment (6-mer frequency, TF over GST control)
